The results in this text go back to ChEMBL document CHEMBL2218924, “A broad activity screen in support of a chemogenomic map for kinase signalling research and drug discovery” (Biochem J, 2013).

Assay [1] concerns the target Focal adhesion kinase 1 (Homo sapiens) (UniProt Q05397). To be noted: at 10 µM.
Assay [2] addresses Fibroblast growth factor receptor 1 (Homo sapiens) (UniProt P11362). As to conditions: at 1 µM.
The target in assay [3] is Tyrosine-protein kinase Fer (Homo sapiens) (UniProt P16591). To be noted: at 10 µM.
Assay [4] deals with Receptor-type tyrosine-protein kinase FLT3 (Homo sapiens) (UniProt P36888). As to conditions: at 10 µM.
The target in assay [5] is Fibroblast growth factor receptor 1 (Homo sapiens) (UniProt P11362). As to conditions: at 10 µM.
Assay [6] has as its target Fibroblast growth factor receptor 2 (Homo sapiens) (UniProt P21802). To be noted: at 1 µM.
Assay [7] shares this target. To be noted: at 10 µM.
In assay [8] the target is Tyrosine-protein kinase Fer (Homo sapiens) (UniProt P16591). As to conditions: at 1 µM.
In assay [9] the target is Tyrosine-protein kinase Fes/Fps (Homo sapiens) (UniProt P07332). To be noted: at 1 µM.
Assay [10] shares this target. As to conditions: at 10 µM.
Assay [11] addresses Tyrosine-protein kinase Fgr (Homo sapiens) (UniProt P09769). As to conditions: at 1 µM.
Assay [12] has the same target. As to conditions: at 10 µM.
Assay [13] concerns the target Vascular endothelial growth factor receptor 1 (Homo sapiens) (UniProt P17948). As to conditions: at 1 µM.
For assay [14] the target is unchanged. To be noted: at 10 µM.
For assay [15], the target named is Receptor-type tyrosine-protein kinase FLT3 (Homo sapiens) (UniProt P36888). To be noted: at 1 µM.
Assay [16] deals with Vascular endothelial growth factor receptor 3 (Homo sapiens) (UniProt P35916). To be noted: at 1 µM.
The target in assay [17] is Fibroblast growth factor receptor 3 (Homo sapiens) (UniProt P22607). To be noted: at 1 µM.
The target is the same in assay [18]. As to conditions: at 10 µM.
Assay [19] concerns the target Fibroblast growth factor receptor 4 (Homo sapiens) (UniProt P22455). As to conditions: at 10 µM.
For assay [20] the target is unchanged. As to conditions: at 1 µM.

Tyrosine-protein kinase Fer (Homo sapiens), sequence (P16591 whole entry, looked up): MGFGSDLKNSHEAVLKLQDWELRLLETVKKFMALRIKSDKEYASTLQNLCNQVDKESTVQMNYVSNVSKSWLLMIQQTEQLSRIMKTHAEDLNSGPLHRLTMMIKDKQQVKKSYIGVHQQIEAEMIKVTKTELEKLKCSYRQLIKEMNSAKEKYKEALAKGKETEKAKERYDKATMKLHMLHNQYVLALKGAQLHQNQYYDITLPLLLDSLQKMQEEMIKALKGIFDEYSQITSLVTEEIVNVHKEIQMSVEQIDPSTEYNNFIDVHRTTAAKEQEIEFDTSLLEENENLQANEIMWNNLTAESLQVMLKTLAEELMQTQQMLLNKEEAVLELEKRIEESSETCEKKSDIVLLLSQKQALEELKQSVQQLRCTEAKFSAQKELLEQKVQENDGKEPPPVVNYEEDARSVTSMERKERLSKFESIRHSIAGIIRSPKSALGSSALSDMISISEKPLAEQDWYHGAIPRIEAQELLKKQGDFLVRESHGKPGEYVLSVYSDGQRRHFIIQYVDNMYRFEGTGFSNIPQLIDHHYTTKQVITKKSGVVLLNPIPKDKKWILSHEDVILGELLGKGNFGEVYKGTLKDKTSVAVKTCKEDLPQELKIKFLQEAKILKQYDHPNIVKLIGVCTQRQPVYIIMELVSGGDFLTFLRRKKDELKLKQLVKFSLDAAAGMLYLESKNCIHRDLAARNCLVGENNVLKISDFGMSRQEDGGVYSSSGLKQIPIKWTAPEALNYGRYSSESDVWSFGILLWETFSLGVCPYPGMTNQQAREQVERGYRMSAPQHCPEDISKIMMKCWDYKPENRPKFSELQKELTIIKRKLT
Focal adhesion kinase 1 (Homo sapiens), sequence (Q05397 2-1052 limits assumed): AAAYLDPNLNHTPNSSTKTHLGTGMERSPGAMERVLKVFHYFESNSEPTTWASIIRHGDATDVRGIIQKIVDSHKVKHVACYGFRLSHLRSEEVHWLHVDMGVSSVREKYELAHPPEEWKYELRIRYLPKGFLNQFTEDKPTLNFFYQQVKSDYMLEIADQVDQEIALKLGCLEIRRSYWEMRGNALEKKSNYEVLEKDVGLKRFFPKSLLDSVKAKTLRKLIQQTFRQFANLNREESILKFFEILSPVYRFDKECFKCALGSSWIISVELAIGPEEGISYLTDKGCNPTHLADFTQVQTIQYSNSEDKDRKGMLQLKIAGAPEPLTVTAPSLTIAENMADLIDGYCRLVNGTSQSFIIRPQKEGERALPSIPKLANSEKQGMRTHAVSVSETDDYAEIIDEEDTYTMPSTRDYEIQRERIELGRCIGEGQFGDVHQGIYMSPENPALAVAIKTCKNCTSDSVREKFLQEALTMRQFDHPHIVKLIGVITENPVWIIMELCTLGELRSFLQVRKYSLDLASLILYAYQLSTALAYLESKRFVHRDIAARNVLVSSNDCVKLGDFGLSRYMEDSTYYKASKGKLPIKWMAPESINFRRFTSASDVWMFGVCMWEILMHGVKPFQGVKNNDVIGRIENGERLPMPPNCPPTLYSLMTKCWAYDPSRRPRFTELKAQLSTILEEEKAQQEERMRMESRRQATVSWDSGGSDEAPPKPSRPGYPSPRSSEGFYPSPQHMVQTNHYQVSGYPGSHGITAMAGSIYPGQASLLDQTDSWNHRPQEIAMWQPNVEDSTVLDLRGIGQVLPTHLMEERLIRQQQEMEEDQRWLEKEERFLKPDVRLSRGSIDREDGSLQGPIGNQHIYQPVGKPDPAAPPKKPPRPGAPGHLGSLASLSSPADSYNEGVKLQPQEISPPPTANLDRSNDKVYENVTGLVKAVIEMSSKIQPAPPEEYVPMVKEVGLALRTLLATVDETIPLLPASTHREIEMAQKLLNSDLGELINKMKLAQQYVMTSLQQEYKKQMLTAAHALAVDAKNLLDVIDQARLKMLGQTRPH
Fibroblast growth factor receptor 4 (Homo sapiens), sequence (P22455 22-802 limits assumed): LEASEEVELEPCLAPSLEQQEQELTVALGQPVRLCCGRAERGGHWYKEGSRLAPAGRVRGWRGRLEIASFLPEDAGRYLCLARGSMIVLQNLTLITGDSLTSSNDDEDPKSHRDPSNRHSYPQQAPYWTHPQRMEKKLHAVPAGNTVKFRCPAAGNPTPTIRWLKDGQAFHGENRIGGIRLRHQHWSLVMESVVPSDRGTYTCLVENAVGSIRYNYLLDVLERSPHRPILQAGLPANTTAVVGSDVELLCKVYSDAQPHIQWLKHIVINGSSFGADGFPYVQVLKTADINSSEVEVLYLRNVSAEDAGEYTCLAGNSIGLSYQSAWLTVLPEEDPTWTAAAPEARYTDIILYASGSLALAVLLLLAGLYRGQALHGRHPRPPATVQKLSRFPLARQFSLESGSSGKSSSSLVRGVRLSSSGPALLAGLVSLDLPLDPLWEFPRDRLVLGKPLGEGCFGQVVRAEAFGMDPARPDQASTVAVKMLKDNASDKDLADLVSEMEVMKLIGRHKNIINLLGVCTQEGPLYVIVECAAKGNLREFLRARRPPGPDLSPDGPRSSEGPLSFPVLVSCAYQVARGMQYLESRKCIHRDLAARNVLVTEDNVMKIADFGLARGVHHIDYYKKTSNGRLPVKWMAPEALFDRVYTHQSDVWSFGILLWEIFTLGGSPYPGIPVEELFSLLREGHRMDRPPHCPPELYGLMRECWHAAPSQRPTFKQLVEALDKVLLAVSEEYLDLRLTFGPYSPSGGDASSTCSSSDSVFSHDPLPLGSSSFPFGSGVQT
Fibroblast growth factor receptor 1 (Homo sapiens), sequence (P11362 22-822 limits assumed): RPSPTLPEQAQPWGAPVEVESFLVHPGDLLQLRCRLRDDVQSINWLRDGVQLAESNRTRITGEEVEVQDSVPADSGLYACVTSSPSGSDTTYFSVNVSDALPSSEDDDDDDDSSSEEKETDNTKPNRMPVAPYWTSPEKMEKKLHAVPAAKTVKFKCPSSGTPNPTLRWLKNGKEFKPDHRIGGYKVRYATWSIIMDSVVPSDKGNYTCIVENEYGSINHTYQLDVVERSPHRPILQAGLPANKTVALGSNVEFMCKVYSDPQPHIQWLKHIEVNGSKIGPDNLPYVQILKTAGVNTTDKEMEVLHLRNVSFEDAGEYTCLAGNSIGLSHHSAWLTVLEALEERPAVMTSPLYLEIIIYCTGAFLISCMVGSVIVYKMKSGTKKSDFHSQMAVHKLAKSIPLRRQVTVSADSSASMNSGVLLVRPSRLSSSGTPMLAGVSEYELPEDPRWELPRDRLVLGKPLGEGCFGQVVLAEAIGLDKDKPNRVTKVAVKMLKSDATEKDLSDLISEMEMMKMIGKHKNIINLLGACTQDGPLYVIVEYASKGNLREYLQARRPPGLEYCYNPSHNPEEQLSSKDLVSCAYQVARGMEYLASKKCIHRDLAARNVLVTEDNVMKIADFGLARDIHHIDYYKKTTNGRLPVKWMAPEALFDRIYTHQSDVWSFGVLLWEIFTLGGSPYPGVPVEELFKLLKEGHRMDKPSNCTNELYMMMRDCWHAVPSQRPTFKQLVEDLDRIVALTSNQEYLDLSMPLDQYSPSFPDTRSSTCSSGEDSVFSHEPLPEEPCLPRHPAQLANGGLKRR
Vascular endothelial growth factor receptor 3 (Homo sapiens), sequence (P35916 whole entry): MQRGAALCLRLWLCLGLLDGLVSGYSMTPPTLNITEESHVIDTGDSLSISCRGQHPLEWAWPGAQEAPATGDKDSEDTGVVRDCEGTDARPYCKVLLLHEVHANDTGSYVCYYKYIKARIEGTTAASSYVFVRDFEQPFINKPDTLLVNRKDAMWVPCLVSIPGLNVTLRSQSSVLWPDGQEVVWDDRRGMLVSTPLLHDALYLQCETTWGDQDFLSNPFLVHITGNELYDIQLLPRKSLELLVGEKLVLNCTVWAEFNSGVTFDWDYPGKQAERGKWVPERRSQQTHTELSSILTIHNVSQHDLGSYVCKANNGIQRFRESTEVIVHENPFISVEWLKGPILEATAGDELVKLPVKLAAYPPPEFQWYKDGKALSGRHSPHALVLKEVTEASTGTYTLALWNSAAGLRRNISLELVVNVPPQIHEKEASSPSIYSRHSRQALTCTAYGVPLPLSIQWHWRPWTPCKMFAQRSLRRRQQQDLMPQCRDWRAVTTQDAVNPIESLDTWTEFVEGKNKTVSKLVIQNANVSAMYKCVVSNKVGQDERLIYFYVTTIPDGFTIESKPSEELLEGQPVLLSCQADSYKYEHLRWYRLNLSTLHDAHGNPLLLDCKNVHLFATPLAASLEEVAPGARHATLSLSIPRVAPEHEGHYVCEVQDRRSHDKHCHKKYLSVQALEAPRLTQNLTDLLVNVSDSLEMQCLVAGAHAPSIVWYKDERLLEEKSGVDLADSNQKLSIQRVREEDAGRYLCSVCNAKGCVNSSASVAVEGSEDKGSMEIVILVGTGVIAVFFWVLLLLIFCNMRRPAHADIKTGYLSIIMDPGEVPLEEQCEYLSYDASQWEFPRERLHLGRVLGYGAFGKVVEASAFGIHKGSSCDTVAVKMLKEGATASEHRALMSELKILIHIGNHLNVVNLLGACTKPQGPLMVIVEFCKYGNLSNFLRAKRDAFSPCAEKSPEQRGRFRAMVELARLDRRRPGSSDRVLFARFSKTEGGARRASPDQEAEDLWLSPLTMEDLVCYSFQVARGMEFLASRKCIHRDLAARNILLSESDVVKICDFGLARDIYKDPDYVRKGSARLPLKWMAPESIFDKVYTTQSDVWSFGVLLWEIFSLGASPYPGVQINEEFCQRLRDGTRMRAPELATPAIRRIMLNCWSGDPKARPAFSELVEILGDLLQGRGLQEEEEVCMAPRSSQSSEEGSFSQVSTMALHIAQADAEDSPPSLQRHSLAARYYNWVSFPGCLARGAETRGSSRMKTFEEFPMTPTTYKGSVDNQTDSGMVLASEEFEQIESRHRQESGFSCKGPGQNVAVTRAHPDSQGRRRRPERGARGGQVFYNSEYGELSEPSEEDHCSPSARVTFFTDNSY

Turning to `CC(C)N(CCC(=O)c1ccc2ccccc2c1)Cc1ccccc1`, the residual activity (in general, the signal under treatment as a percentage of the control signal) in assay [1] came to 85%; in [2], 125%; in assay [3], 87%; in assay [4], 82%.

With `c1ccc(-c2cnc(Nc3ccc(OCCN4CCCC4)cc3)s2)cc1`, the residual activity in [1] is 46%; in [2] it was 59%; in assay [5] it was 8%; in [6], 80%; in assay [7], 28%; in assay [8], 111%. For the same compound, the residual activity was 123% in assay [9]; 59% in assay [10]; 63% in assay [11]; 11% in assay [12]; 4% in [13]; 0% in assay [14]. In addition, the residual activity was determined as 4% in [15], 0% in assay [4] and 2% in assay [16].

As to `COc1cc2nccc(Oc3ccc(NC(=S)NC(=O)c4ccccc4C)cc3)c2cc1OC`, the residual activity in [1] turned out to be 66%; in assay [2] it was 49%; in assay [5] it was 8%; in [6], 84%; in assay [7], 40%; in [17] it was 90%. Further, the residual activity worked out at 58% in assay [18]; 78% in [19]; 70% in assay [8]; 34% in assay [3]; 79% in assay [9]; 36% in assay [10]. Besides, the residual activity in [11] came out at 14%; in assay [12], 3%; in assay [13], 5%; in [14] it was 0%; in assay [15] it was 75%; in assay [4], 31%. Besides, in assay [16], the residual activity was 1%.

As for `CCCCc1c(-c2ccc(OC)cc2)[nH]c2nccnc12`, the residual activity in assay [1] worked out at 49%; in assay [2] it was 46%; in assay [5], 46%; in [6] it was 88%; in [7], 60%; in [18], 114%. Moreover, the residual activity in assay [20] worked out at 109%; in [19], 91%; in [8], 84%; in [3], 91%; in assay [9] it was 34%; in assay [10], 51%. The residual activity in [11] worked out at 61%; in assay [12] it was 78%; in assay [13], 44%; in assay [14], 32%; in assay [15] it was 27%; in assay [4], 30%. Further, the residual activity in [16] is 6%.

Take `Nc1ncnc2c1c(-c1ccc(Oc3ccccc3)cc1)cn2C1CCCC1`: the residual activity in assay [1] was 46%; in assay [2], 13%; in assay [5], -1%; in assay [6], 37%; in assay [7] it was 3%; in assay [17] it was 41%. Moreover, the residual activity in assay [18] stood at 7%; in [20], 100%; in [19] it was 46%; in assay [8] it was 100%; in assay [3], 45%; in [9] it was 112%. Moreover, the residual activity in assay [10] worked out at 52%; in assay [11], 2%; in [12], 0%; in assay [13] it was 15%; in [14] it was 0%; in assay [15], 19%. The residual activity in assay [4] was found to be 0%; in assay [16], 1%.

For `NC(=O)Nc1sc(-c2ccc(F)cc2)cc1C(N)=O`, the residual activity was found to be 9% in assay [1]; 29% in [2]; 5% in assay [5]; 50% in [6]; 10% in assay [7]; 81% in [17]. Further, the residual activity in [18] was 15%; in [20], 106%; in [19], 91%; in assay [8], 83%; in assay [3], 50%; in [9] it was 78%. Also, the residual activity worked out at 24% in assay [10]; 28% in assay [11]; 4% in assay [12]; 17% in assay [13]; 2% in [14]; 22% in assay [15]. In addition, the residual activity in [4] was 3%; in assay [16], 4%.

In the case of `O=C(Nc1ccc(Cl)cc1)c1ccccc1NCc1ccncc1`, the residual activity in assay [1] turned out to be 73%; in assay [2] it was 75%; in assay [5], 10%; in assay [18] it was 73%; in assay [19], 78%; in assay [8] it was 131%. In addition, the residual activity in assay [3] was determined as 101%; in [13] it was 0%; in assay [14], 2%; in assay [4], 65%; in [16], 0%.

With `O=C(c1cc2cc(O)ccc2[nH]1)c1cc2cc(O)ccc2[nH]1`, the residual activity in assay [1] amounted to 65%; in assay [2] it was 40%; in assay [5] it was 5%; in [6] it was 83%; in assay [7], 24%; in assay [17], 70%. Besides, the residual activity in assay [18] came out at 20%; in assay [3], 55%; in assay [10], 28%; in assay [11] it was 5%; in [12], 2%; in assay [13], 20%. For the same compound, the residual activity amounted to 2% in [14], 0% in assay [15], 0% in [4] and 4% in assay [16].

For the compound `O=c1cc(N2CCNCC2)oc2c(-c3ccccc3)cccc12`, the residual activity in assay [1] is 88%; in assay [2], 105%; in [5], 84%; in assay [19], 67%; in assay [3], 95%; in assay [10], 89%. The residual activity in assay [12] amounted to 90%; in [13] it was 88%; in assay [14], 95%; in assay [15], 78%; in assay [4], 81%; in assay [16] it was 96%.

With `CCOC(=O)c1c(C)[nH]c(/C=C2\C(=O)Nc3ccccc32)c1C`, the residual activity came out at 89% in [1]; 98% in assay [2]; 80% in assay [5]; 83% in assay [6]; 85% in assay [7]; 119% in assay [9]. For the same compound, the residual activity was found to be 80% in [10]; 87% in assay [11]; 74% in [12]; 38% in [13]; 15% in assay [14]; 6% in [15]. The residual activity in assay [4] stood at 9%; in assay [16] it was 1%.

For `Cn1sc(=O)n(Cc2ccccc2)c1=O`, the residual activity in assay [1] came to 61%; in assay [2], 92%; in assay [5], 86%; in [17] it was 135%; in assay [18] it was 126%; in assay [8] it was 90%. Besides, the residual activity is 91% in assay [3]; 93% in assay [9]; 85% in assay [10]; 90% in [11]; 95% in assay [12]; 85% in assay [13]. Further, the residual activity in assay [14] turned out to be 73%; in assay [15], 86%; in assay [4] it was 81%; in assay [16], 85%.

With `O=S(=O)(NCCNC/C=C/c1ccc(Br)cc1)c1cccc2cnccc12`, the residual activity in assay [1] was found to be 30%; in assay [5], 35%; in [18], 80%; in assay [3] it was 71%; in assay [9], 75%; in assay [10], 27%. Also, the residual activity in assay [12] worked out at 59%; in [14] it was 35%; in [4] it was 46%; in assay [16] it was 81%.

Regarding `CCCCc1c(-c2ccc(O)cc2)[nH]c2nccnc12`, the residual activity was determined as 19% in [1]; 41% in assay [2]; 11% in assay [5]; 85% in assay [6]; 59% in [7]; 127% in [20]. Also, the residual activity in assay [19] stood at 99%; in assay [8], 86%; in assay [3] it was 81%; in [9], 35%; in [10], 12%; in [11], 57%. Further, the residual activity in assay [12] came out at 36%; in assay [13], 43%; in assay [14] it was 11%; in [15], 29%; in assay [4], 6%; in [16], 6%.
